Screens as filed in PubChem BioAssay.
Rows were chosen to be rich in hits. Some 0.65% of all compounds tested hit in one or more screens of this group.
PrP 5UTR inh – inhibition of PrP 5' UTR reporter expression | inhibition, % (test concentration not listed) | actives 0.35% (n = 340,000) | cell-based PrP 5' UTR mRNA reporter, plate reader; in the data active means inhibition above about 52%; further: 0 = median of the neutral control wells
UGM FP inh – M. tuberculosis UGM enzyme inhibitors, primary screen, biochemical, fluorescence polarization, single point | UDP-galactopyranose mutase (Mycobacterium tuberculosis (strain ATCC 25618 / H37Rv)), … | purified UGM, fluorescence polarization probe displacement | inhibition, % at 10 µM | actives 0.06% (n = 320,000) | AID 504406, 2011; in the data active means inhibition above about 10%, passing the limit was not always enough
BH1578 lux ind – inducers of Vibrio cholerae quorum light production without autoinducers, primary screen, BH1578 luxS cqsA deficient, single point; actives 0.16% (n = 350,000); activation, % at 18.7 µM; V. cholerae BH1578 lux reporter, luminescence, 6 h; AID 588436, 2011; in the data active means activation mostly above about 9.7%, no sharp cut-off
TcdB inh – TcdB glycohydrolase inhibitors, primary screen, biochemical, single point, plate reader | TcdB glycohydrolase enzymatic assay | inhibition, % at 9.99 µM | actives 0.24% (n = 350,000); in the data active means inhibition above about 10%
Target sequence (P18177 whole entry, looked up): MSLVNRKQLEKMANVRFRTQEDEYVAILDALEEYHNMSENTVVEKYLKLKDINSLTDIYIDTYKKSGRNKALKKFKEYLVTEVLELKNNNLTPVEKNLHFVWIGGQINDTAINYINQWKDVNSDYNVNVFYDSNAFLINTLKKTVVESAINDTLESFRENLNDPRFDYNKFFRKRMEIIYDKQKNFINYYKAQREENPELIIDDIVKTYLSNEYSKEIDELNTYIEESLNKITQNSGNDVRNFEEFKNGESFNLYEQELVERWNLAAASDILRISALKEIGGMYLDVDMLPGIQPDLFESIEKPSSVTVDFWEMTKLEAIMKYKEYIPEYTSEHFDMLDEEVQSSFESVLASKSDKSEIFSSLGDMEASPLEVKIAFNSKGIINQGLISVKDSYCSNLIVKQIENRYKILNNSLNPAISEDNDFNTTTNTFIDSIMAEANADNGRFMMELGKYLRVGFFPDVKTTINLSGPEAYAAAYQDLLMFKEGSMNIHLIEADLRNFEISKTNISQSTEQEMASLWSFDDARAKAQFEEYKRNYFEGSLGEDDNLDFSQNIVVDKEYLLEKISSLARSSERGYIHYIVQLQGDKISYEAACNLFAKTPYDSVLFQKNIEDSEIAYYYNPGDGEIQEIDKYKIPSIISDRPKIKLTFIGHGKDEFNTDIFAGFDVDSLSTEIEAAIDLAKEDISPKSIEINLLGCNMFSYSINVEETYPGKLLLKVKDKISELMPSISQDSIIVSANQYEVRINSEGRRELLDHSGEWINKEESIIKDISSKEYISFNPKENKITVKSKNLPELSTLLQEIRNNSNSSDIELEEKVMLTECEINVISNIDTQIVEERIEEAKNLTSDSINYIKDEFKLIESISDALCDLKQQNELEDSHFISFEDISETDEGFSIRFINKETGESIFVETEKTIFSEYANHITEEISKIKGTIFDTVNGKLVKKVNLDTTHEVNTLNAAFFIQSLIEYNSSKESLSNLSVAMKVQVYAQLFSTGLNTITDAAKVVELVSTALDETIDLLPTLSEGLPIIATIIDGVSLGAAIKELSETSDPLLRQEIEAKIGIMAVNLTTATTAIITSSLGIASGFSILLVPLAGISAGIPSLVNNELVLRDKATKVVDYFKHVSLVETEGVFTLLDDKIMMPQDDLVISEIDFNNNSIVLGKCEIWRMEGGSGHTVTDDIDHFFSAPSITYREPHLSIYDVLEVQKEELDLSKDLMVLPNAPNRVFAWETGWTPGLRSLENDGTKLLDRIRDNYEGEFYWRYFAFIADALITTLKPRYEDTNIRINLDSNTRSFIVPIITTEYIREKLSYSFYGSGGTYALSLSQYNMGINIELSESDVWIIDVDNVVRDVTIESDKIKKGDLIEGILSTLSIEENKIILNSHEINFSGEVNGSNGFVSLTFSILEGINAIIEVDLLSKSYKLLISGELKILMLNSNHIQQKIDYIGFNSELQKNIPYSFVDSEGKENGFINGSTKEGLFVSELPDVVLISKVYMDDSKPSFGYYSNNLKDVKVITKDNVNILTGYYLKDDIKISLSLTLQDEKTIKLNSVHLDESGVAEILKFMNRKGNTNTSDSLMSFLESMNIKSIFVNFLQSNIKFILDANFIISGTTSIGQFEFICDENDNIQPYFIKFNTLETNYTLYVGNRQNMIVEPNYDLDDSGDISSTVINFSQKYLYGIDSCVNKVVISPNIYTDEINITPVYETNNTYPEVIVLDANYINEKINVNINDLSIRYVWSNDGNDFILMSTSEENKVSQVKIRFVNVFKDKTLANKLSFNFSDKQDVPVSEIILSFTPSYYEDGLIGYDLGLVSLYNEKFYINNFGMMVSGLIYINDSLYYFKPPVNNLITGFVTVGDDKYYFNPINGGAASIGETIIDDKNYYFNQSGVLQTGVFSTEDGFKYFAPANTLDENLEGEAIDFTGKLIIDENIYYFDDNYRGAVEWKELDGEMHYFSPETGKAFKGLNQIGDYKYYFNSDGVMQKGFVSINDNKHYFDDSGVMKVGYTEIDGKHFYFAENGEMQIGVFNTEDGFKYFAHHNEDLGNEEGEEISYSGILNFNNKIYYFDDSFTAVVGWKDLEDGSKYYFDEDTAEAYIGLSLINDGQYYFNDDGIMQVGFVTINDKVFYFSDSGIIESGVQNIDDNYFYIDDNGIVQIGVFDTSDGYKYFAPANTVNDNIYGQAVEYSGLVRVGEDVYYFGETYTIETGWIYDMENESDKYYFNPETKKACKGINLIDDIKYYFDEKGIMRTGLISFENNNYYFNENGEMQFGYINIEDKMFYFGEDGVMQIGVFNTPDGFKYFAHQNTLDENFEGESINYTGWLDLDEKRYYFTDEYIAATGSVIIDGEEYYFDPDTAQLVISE
Yp Topo-I inh – Yersinia pestis topoisomerase I inhibitors, primary screen, biochemical, cleavage product accumulation, plate reader, single point | DNA topoisomerase I (Yersinia pestis CO92) | Y. pestis Topo-I cleavage product accumulation | activity, % at 10 µM | actives 0.064% (n = 360,000) | AID 504884, 2011; in the data active means activity above about 50%, passing the limit was not always enough
An asterisk follows results filed as active; i = inactive; . = not tested or not shown; + = active, no number; ! = not active in a repeat.

SMILES	PrP 5UTR inh	UGM FP inh	BH1578 lux ind	TcdB inh	Yp Topo-I inh
Oc1[nH]c2ccc(Br)cc2c1N=Nc1ccc(F)cc1	-20	18*	i	0	-10
CNC(=O)C[C@H]1CC[C@@H]2[C@@H](COc3ccc(NC(=O)c4ccc(OC)cc4)cc3C(=O)N2C)O1	.	.	.	12*	.
Oc1ccc(/C=N/NC(=S)Nc2cccnc2)cc1O	-26	0	0	26*	-14
O=C(C[C@H]1CC[C@H]2[C@@H](COC[C@H](O)CN2C(=O)Nc2cc(Cl)cc(Cl)c2)O1)NCC1CCCCC1	.	.	.	0	.
CNC(=O)C[C@H]1CC[C@H]2[C@H](COc3ccc(NC(=O)c4cccc(OC)c4)cc3C(=O)N2C)O1	.	.	.	-5	.
CC=Cc1ccc2n(c1=O)C[C@H]1[C@H](CO)[C@@H](C(=O)NCc3cccc(F)c3)[C@@H]2N1S(C)(=O)=O (mixture of isomers)	.	.	.	-2	.
N#Cc1ccc(C(=O)N/N=C/c2cn(CC(=O)O)c3ccccc23)c(F)c1	-12	5	-3	12*	-3
COc1ccc2c3c([nH]c2c1)[C@H](CO)N(C(=O)CN1CCOCC1)CC31CCN(Cc2ccccc2)CC1	.	.	.	-4	.
COc1ccc(C(=O)NCC(=O)N2CCN(C(=O)c3ccco3)CC2)cc1[N+](=O)[O-]	-1	11*	-1	2	-4
CCC(=O)Nc1ccc2c(c1)C(=O)N(C)[C@H]1CC[C@@H](CC(=O)O)O[C@@H]1CO2	.	.	.	1	.
CO[C@@H]1CN(C)C(=O)c2cc(NC(C)=O)ccc2OC[C@H](C)N(C(=O)c2ccccc2F)C[C@H]1C	.	.	.	0	.
C[C@@H]1CN([C@@H](C)CO)S(=O)(=O)c2ccc(-c3ccncc3)cc2O[C@@H]1CN(C)C(=O)CN(C)C	.	.	.	0	.
COc1ccc(NC(=O)c2cc3c(CO)cnc(C)c3oc2=Nc2cccc(C)c2)c(OC)c1	7	.	20*	1	-2
Cn1c(SCC(=O)c2cc3ccccc3o2)nnc1-c1ccccc1	-4	1	0	11*	9
CC(C)N=C(NC#N)SCc1ccccc1	-24	-2	i	.	5
CS(=O)(=O)N1CCc2cc(C(=O)Nc3ccc(O)cc3)ccc21	2	4	i	25*	-2
CC(N)C(=O)NC(C(=O)N1CCCC1C(=O)NC(c1ccccc1)c1ccccc1)C(C)C (stereo not given)	-21	-1	0	11*	-4
COc1ccc(NC(=O)C2CC(=O)N(c3ccccc3F)C2)cc1S(=O)(=O)N1CCCCC1 (stereo not given)	.	.	0	13*	8
C[C@@H]1CCCCO[C@H](CN(C)CC2CCCCC2)[C@H](C)CN([C@H](C)CO)C(=O)c2cc(NS(=O)(=O)c3cn(C)cn3)ccc2O1	.	.	.	2	.
CC(C)(C)C1CCc2nc(NC(=O)Cc3cn4ccsc4n3)sc2C1 (stereo not given)	-45	1	.	.	62*
O=C1NC(=S)NC1=Cc1ccc(O)cc1	-61	.	0	16*	-5
Cc1noc(C)c1S(=O)(=O)Nc1ccc2c(c1)C(=O)N([C@H](C)CO)C[C@@H](C)[C@@H](CN(C)S(=O)(=O)c1ccccc1)OCCCC[C@H](C)O2	.	.	.	0	.
COc1ccc(N=Nc2ccc(N)nc2N)cc1	-60	1	0	0	-13
CC1=C/C(=C(/c2cc(C)c(O)c(Br)c2)c2ccccc2S(=O)(=O)O)C=C(Br)C1=O	11	1	i	4	60*
O=C(OCCN1C(=O)c2cccc3c(N4CCOCC4)ccc(c23)C1=O)c1ccccc1Cl	-14	22*	0	.	37
SMILES	PrP 5UTR inh	UGM FP inh	BH1578 lux ind	TcdB inh	Yp Topo-I inh
Cc1ccc(C)c(OCCC(=O)OCC(=O)NC(=O)NC2CCCC2)c1	1	-2	i	1	-9
C[C@@H]1CN([C@@H](C)CO)S(=O)(=O)c2ccc(C#Cc3cccc(F)c3)cc2O[C@H]1CN(C)C	.	.	.	-1	.
COc1cc(-c2n[nH]c(=S)n2/N=C/c2cccn2C)cc(OC)c1OC	-27	1	-1	11*	3
CCCCN1C(=O)C(O)(CC(=O)c2ccccc2OC)c2ccccc21 (stereo not given)	17	2	0	-4	8
COc1ccc(C(=O)CCC(=O)NCCc2ccccc2F)cc1	-5	-1	i	1	3
CNC(=O)C[C@H]1CC[C@@H]2[C@@H](COc3ccc(NC(=O)c4cccc(OC)c4)cc3C(=O)N2C)O1	.	.	.	12*	.
COc1ccc(C2/C(=C(/O)c3ccccc3)C(=O)C(=O)N2CCN2CCOCC2)c(OC)c1 (stereo not given)	-19	-3	i	.	2
COc1ccc(NC(=O)N(C)C[C@H]2Oc3ccc(NC(=O)Nc4ccccc4)cc3C(=O)N([C@H](C)CO)C[C@@H]2C)cc1	.	.	.	2	.
Cc1n[nH]c(C)c1N1C(=O)c2cccc3c(N4CCCCCC4)ccc(c23)C1=O	-14	14*	0	.	0
COc1ccc(CCn2c(=N)c(S(=O)(=O)c3ccc(C)cc3)cc3c(=O)n4ccccc4nc32)cc1	-16	21*	0	1	-3
CCOc1ccc2nc(NC(=O)c3ccc(S(=O)(=O)N4CCOCC4)cc3)sc2c1	6	0	0	.	-7
COC(=O)c1ccccc1-c1c2ccc(=N)cc-2oc2cc(N)ccc12	-6	138*	i	0	-14
O=C(O)c1ccc2c(c1)C(=O)N(c1cccc3ccccc13)C2=O	-12	1	83*	0	4
Cc1noc(C)c1NC(=O)Nc1cccc2c1O[C@@H](CN(C)S(=O)(=O)c1cccs1)[C@H](C)CN([C@H](C)CO)C2=O	.	.	.	0	.
CCCC#Cc1cnc2c(c1)C(=O)N([C@@H](C)CO)C[C@@H](C)[C@H](CN(C)C(=O)Cc1cccnc1)O2	.	.	.	1	.
O=C(OCc1ccc([N+](=O)[O-])cc1)c1cc([N+](=O)[O-])ccc1N1CCOCC1	-17	.	2	1	22
COc1ccccc1/C=C/C(=O)OCC(=O)NCc1ccco1	-21	2	0	.	1
C=CCn1c(=O)n2ncnc2c2c3c(sc21)CCCC3	-16	1	0	1	2
O=c1cc(NCc2ccco2)c2ccccc2o1	-13	-2	26*	.	0
O=C(NCc1ccncn1)[C@@H]1[C@@H](CO)[C@@H]2Cn3c(ccc(-c4cccc(F)c4)c3=O)[C@@H]2N1CC1CC1	.	.	.	-1	.
CC1(c2ccc(Cl)cc2)NC(=O)N(CC(=O)NCCC2=CCCCC2)C1=O (stereo not given)	-34	3	-5	1	6
COC(=O)c1sc2nc(SCc3ccccc3C)n(N)c(=O)c2c1C	-6	-4	0	16*	-5
Cc1ccc(S(=O)(=O)Oc2cccc(/C=N/n3cnnc3)c2)cc1	-4	1	i	11*	-3
